In general, inhibition refers to the drop in the measured response relative to a control, in per cent.

Data on 20 compounds can be found in PubChem BioAssay.

The nature of assay [1]: antimalarial activity against Dd2 strain (AID 2302;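 active means growth inhibition above 50% at the single 2 µM test dose, taken to imply half-maximal potency below 2 µM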;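 further: 0% = DMSO untreated growth and 100% = chloroquine plus artemisinin killed control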). As to conditions: P. falciparum Dd2 in RBCs, LDH growth readout, 72 h; at 2 µM; stronger effect = higher value.
A short description of assay [2]: human hepatoma cell viability loss – ATP luminescence, cytotoxicity control for P. falciparum antimalarial project, primary screen (AID 2303;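 active means inhibition above 50%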;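 further: 0% = DMSO wells and 100% = digitonin-killed cells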). As to conditions: HepG2 viability, 24-48 h, at 10 µM, stronger effect = higher value.
Assay [3] deals with L-lactate dehydrogenase (Plasmodium falciparum (isolate CDC / Honduras)) (UniProt Q27743). In words: PfLDH activity inhibition – cell lysate, 3D7 strain, counter-screen for P. falciparum growth inhibition project (AID 2304).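 Further: 0% = vehicle and 100% = reference inhibitor.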 As to conditions: P. falciparum 3D7 crude extract, LDH APAD/NBT absorbance; at 2 µM; stronger effect = higher value. On the technique in general: Counterscreens check selectivity or assay interference.
Sequence of L-lactate dehydrogenase (Plasmodium falciparum (isolate CDC / Honduras)) (Q27743 whole entry, looked up): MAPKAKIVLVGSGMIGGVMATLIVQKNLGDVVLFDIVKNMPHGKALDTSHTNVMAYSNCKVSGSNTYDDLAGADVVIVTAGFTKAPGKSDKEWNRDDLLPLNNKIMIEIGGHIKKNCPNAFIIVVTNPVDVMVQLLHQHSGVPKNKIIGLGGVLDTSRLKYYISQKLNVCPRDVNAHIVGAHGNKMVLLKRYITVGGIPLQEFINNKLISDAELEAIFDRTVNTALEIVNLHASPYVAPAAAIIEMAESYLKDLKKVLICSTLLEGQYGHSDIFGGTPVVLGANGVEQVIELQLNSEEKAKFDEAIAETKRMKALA

Assay [4] is described as follows: inhibition of 3D7 malaria parasite growth – strain 3D7 (AID 2306).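 Further: 0% = DMSO wells and 100% = chloroquine plus artemisinin control wells.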 Conditions: P. falciparum 3D7 erythrocytic growth, LDH absorbance, 72 h; at 2 µM; stronger effect = higher value.
Assay [5] deals with Calcium-dependent protein kinase 1 (Plasmodium falciparum (isolate 3D7)) (UniProt P62344). Briefly: PfCDPK1 kinase inhibitors, biochemical, TCAMS library (AID 1159585; cut-off not given, nearly all actives have IC50 up to about 0.98 µM;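 further: inhibitors leave more ATP so luminescence rises with inhibition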). As to conditions: recombinant PfCDPK1, Kinase-Glo ATP depletion luminescence. (In Kinase-Glo more light means more ATP remaining.)
Sequence of Calcium-dependent protein kinase 1 (Plasmodium falciparum (isolate 3D7)) (P62344 whole entry, looked up): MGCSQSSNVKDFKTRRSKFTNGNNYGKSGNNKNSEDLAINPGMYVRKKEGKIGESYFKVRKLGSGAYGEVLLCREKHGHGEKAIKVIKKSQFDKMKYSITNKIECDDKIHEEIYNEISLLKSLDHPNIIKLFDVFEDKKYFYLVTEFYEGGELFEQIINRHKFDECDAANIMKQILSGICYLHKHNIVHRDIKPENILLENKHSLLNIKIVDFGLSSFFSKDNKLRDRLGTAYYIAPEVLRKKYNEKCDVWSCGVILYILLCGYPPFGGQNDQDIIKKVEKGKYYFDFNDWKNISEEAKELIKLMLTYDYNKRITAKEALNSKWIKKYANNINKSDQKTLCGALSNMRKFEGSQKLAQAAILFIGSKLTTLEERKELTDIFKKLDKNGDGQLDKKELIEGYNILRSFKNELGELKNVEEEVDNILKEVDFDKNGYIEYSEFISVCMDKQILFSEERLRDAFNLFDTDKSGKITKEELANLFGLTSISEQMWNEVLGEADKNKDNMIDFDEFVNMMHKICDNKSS
The target of assay [6] is Plasmodium falciparum protein kinase 6 (PK6, PF3D7_1337100) (UniProt Q8IDW1). In words: PfPK6 kinase inhibitors, biochemical, TCAMS library (AID 1159586). Conditions: recombinant PfPK6, Kinase-Glo ATP depletion luminescence.
Sequence of Plasmodium falciparum protein kinase 6 (PK6, PF3D7_1337100) (Q8IDW1 1-305): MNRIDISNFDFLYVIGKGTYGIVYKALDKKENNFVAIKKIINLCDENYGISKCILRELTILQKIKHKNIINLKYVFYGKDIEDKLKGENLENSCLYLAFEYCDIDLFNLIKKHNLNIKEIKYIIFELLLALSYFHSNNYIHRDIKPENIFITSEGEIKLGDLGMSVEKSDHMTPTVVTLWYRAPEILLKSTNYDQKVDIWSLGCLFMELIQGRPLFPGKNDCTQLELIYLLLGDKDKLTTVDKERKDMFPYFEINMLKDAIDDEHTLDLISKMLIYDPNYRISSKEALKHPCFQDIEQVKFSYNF
The target of assay [7] is Protein kinase 7 (PK7), Plasmodium falciparum 3D7 (PF3D7_0213400) (UniProt Q7YTF7). In words: inhibition of Plasmodium PK7 catalytic activity – biochemical, TCAMS antimalarial set, Kinase-Glo luminescence (AID 1159587). As to conditions: recombinant PfPK7, Kinase-Glo ATP depletion luminescence.
Sequence of Protein kinase 7 (PK7), Plasmodium falciparum 3D7 (PF3D7_0213400) (Q7YTF7 1-343): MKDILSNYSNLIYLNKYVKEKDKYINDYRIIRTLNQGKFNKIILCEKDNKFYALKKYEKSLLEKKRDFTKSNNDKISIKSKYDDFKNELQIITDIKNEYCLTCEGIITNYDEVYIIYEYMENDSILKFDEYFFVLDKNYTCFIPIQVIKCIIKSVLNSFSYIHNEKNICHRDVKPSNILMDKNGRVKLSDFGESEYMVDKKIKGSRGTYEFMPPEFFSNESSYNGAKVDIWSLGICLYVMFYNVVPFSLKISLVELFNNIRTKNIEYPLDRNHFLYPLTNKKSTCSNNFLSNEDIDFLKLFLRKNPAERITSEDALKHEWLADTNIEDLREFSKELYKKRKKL
The target of assay [8] is Calcium-dependent protein kinase 4 (Plasmodium falciparum (isolate 3D7)) (UniProt Q8IBS5). In words: PfCDPK4 kinase inhibitors, biochemical, TCAMS library (AID 1159588; cut-off not given, nearly all actives have IC50 up to about 0.91 µM). Conditions: recombinant PfCDPK4, Kinase-Glo ATP depletion luminescence.
Sequence of Calcium-dependent protein kinase 4 (Plasmodium falciparum (isolate 3D7)) (Q8IBS5 whole entry, looked up): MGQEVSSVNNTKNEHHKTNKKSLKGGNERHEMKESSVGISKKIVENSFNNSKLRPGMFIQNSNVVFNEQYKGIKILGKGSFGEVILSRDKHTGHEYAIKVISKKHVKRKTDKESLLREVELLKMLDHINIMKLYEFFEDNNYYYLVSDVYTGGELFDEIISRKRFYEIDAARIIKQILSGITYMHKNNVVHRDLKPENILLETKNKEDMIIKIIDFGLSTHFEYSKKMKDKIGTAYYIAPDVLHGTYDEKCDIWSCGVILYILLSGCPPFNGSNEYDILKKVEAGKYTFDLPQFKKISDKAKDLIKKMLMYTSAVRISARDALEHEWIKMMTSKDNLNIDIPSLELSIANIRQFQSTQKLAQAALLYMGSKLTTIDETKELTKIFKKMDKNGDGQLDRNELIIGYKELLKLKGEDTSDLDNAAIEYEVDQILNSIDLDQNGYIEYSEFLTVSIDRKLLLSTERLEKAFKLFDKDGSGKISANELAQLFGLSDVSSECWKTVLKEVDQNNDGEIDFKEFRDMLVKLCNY

Values without a mark were called inactive. For some of these results: Entries with a potency or affinity are not part of this list. The source made the active and inactive calls. Unless noted, how the calls were made is not given here.

As for `C=CCOc1ccc(C(=O)Nc2nonc2-c2ccc(OC)c(OC)c2)cc1`, the growth inhibition is 91% (active) in assay [1] and 100% (active) in assay [4]. Also, the results for the inhibition in assay [2] and in assay [3] were 2% and -5%, respectively. Moreover, the outcome in assay [5], in assay [6], in assay [7] and in assay [8] was inactive.
Take `O=C(Nc1ccc(C(F)(F)F)cc1)c1cccc(S(=O)(=O)NC2CCN(CC3CCCCC3)C2)c1` (stereo not given): the growth inhibition in assay [1] is 10%; in assay [4], 98% (active). The inhibition in assay [2] is 32%; in assay [3] it was -2%. Further, the result in assay [5], in assay [6], in assay [7] and in assay [8] was inactive.
As for `Cc1cc(N[C@@H](CC(C)C)C(=O)NCCCOC(C)C)nc(NCCc2ccc(F)cc2)n1`, the growth inhibition in assay [1] is 19%; in assay [4] it was 87% (active). Moreover, the inhibition in assay [2] was 5%; in assay [3] it was -2%. For the same compound, the result in assay [5], in assay [6], in assay [7] and in assay [8] was inactive.
Turning to `Cc1cccc(CC2CC(=O)N(c3ccc([N+](=O)[O-])cc3)C2=O)c1` (stereo not given), the growth inhibition in assay [1] was 1%; in assay [4] it was 95% (active). Also, the inhibition in assay [2] is 11%; in assay [3], 2%. Besides, the outcome in assay [5], in assay [6], in assay [7] and in assay [8] was inactive.
`CCCCCCCCOc1c(OCC)cc(Cc2cnc(N)nc2N)cc1OCC`: the growth inhibition in assay [1] is -1%; in assay [4], 80% (active). Besides, the inhibition in assay [2] is 25%; in assay [3] it was 3%. Moreover, the outcome in assay [5], in assay [6], in assay [7] and in assay [8] was inactive.
As for `COc1ccc(C2CC(c3cccs3)=NN2C(=O)CNc2cccc(C#N)c2)cc1OC` (stereo not given), the growth inhibition is 35% in assay [1] and 87% (active) in assay [4]. For the same compound, the values for the inhibition in assay [2] and in assay [3] were 8% and -4%, respectively. In addition, the outcome in assay [5], in assay [6], in assay [7] and in assay [8] was inactive.
As to `O=C(NCCCCN1CCC(c2c[nH]c3ccccc23)CC1)c1ccc(-c2ccc(C(F)(F)F)cc2)cc1`, the growth inhibition in assay [1] was 22%; in assay [4], 98% (active). Also, the inhibition in assay [2] was 34%; in assay [3], -1%. The result in assay [5], in assay [6], in assay [7] and in assay [8] was inactive.
On to `O=C(Cc1ccc(NC(=O)c2ccc(O)c(-c3cccc([N+](=O)[O-])c3)c2)cc1)NCCN1CCCCC1`, for which the growth inhibition in assay [1] was 3%; in assay [4] it was 89% (active). In addition, the inhibition in assay [2] and in assay [3] was 4% each time. Besides, the result in assay [5], in assay [6], in assay [7] and in assay [8] was inactive.
Turning to `COc1ccc(-c2ccc(NC(=O)c3ccc(Cl)cc3)cc2)cc1CN1CCC(O)CC1`, the values for the growth inhibition in assay [1] and in assay [4] were 15% and 89% (active), respectively. The inhibition in assay [2] was 20%; in assay [3], 5%. For the same compound, the outcome in assay [5], in assay [6], in assay [7] and in assay [8] was inactive.
As for `CN(C)CCOc1cc(NC(=O)Nc2cccc3c(-c4ccncc4)cccc23)ccc1I`, the growth inhibition is 28% in assay [1] and 100% (active) in assay [4]. Also, the inhibition in assay [2] was 20%; in assay [3] it was 0%. The outcome in assay [5], in assay [6], in assay [7] and in assay [8] was inactive.
Take `Cc1nc(C)c(CC(=O)Nc2ccc(-c3cccc(-c4nc5ccc(C(F)(F)F)cc5[nH]4)c3)cc2)s1`: the growth inhibition in assay [1] was 4%; in assay [4], 86% (active). Further, the inhibition in assay [2] is 67% (active); in assay [3], 1%. Also, the result in assay [5], in assay [6], in assay [7] and in assay [8] was inactive.
With `CCCCCCCN(CCCCCCC)CCNc1cc(C)nc2ccccc12`, the growth inhibition is 31% in assay [1] and 89% (active) in assay [4]. Also, the results for the inhibition in assay [2] and in assay [3] were 39% and -2%, respectively. The outcome in assay [5], in assay [6], in assay [7] and in assay [8] was inactive.
Take `S=C(NCCCCCN1CCC(c2c[nH]c3ccccc23)CC1)Nc1cccc(I)c1`: the growth inhibition in assay [1] was 14%; in assay [4], 99% (active). Also, the values for the inhibition in assay [2] and in assay [3] were 69% (active) and -3%, respectively. Further, the outcome in assay [5], in assay [6], in assay [7] and in assay [8] was inactive.
Take `COc1ccc(CNCCc2cccs2)cc1-c1ccc(OC)c(S(=O)(=O)NCCN2CCCC2)c1`: the growth inhibition in assay [1] was 19%; in assay [4] it was 96% (active). Also, the inhibition in assay [2] is 16%; in assay [3], 1%. For the same compound, the result in assay [5], in assay [6], in assay [7] and in assay [8] was inactive.
`Cc1ccc(-c2[nH]n3c(=O)c4c(nc3c2C)CCCC4)cc1`: the values for the growth inhibition in assay [1] and in assay [4] were 87% (active) and 97% (active), respectively. Besides, the inhibition in assay [2] is 16%; in assay [3] it was -1%. In addition, the outcome in assay [5], in assay [6], in assay [7] and in assay [8] was inactive.
Turning to `CN1CCc2cc(CN3C[C@]4(C)C[C@H]3CC(C)(C)C4)c(O)cc2C(c2ccccc2)C1` (stereo not given in full), the values for the growth inhibition in assay [1] and in assay [4] were 88% (active) and 98% (active), respectively. The results for the inhibition in assay [2] and in assay [3] were -4% and -3%, respectively. For the same compound, the outcome in assay [5], in assay [6], in assay [7] and in assay [8] was inactive.
On to `CCCCCCCCCCN1C(=O)C2C(CCCCNC(C)=O)NC3(C(=O)N(Cc4ccc(C(C)(C)C)cc4)c4ccccc43)C2C1=O` (stereo not given), for which the growth inhibition is 65% (active) in assay [1] and 86% (active) in assay [4]. Further, the figures for the inhibition in assay [2] and in assay [3] were 3% and -3%, respectively. Further, the outcome in assay [5], in assay [6], in assay [7] and in assay [8] was inactive.
`O=[N+]([O-])c1cccc(CNCC2CCN(Cc3ccc4ccccc4c3)CC2)c1`: the growth inhibition in assay [1] was 42%; in assay [4], 100% (active). The values for the inhibition in assay [2] and in assay [3] were 18% and 4%, respectively. Also, the outcome in assay [5], in assay [6], in assay [7] and in assay [8] was inactive.
As to `O=C(NCc1ccc(C(=O)NC2CCCCCC2)cc1)c1ccc(O)c(-c2ccc(Cl)c(Cl)c2)c1`, the growth inhibition in assay [1] was 21%; in assay [4] it was 83% (active). The inhibition was -1% in assay [2] and -3% in assay [3]. Besides, the outcome in assay [5], in assay [6], in assay [7] and in assay [8] was inactive.
Take `CC(C)CN(C)Cc1ccc(-c2ccc(-c3nc4ccccc4[nH]3)s2)cc1`: the growth inhibition was 76% (active) in assay [1] and 97% (active) in assay [4]. The inhibition in assay [2] is 8%; in assay [3], 2%. Also, the outcome in assay [5], in assay [6], in assay [7] and in assay [8] was inactive.
